# From PMC7862700, “An all-to-all approach to the identification of sequence-specific readers for epigenetic DNA modifications on cytosine”
# Legend:
# Assay in all cases: DAPPL (digital affinity profiling via proximity ligation, sequencing); 10 mM Tris-HCl pH 7.5, 50 mM NaCl, 1 mM DTT, 4% glycerol, room temperature, 30 min; GST-TFs on glutathione beads, 16-mer random dsDNA library, 0.1% formaldehyde crosslink after washing; high values mean tight binding
# [1] = target: T1, FLI1 (Homo sapiens, UniProt Q01543 1-452); conditions: protein: recombinant; tags: N-terminal GST; dsDNA, one strand shown
# T1 sequence: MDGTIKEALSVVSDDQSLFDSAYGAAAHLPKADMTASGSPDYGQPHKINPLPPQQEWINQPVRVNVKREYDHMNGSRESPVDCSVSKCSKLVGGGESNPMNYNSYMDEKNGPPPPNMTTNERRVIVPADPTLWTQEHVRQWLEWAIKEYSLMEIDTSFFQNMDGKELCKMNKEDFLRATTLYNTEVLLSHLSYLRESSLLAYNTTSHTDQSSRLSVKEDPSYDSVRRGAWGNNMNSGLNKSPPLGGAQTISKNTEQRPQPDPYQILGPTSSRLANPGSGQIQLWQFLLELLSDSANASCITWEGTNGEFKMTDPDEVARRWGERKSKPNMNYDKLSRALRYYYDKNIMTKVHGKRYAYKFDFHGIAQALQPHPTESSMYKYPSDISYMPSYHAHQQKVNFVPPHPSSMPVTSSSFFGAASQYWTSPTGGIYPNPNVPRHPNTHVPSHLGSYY
# How it was run: (§1)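 The binding signal reported is, for every hexamer, its read frequency for a factor over its read frequency for the tag-only sample. Reads came from pools of yeast-expressed, GST-fused human transcription factors on glutathione beads, barcoded with DNA and mixed with that sample, which were incubated with 200 nmole of a random double-stranded 16-mer DNA library in Tris/NaCl/DTT/glycerol buffer at room temperature for 30 min. After washing, the pools were crosslinked with 0.1% formaldehyde, proximity-ligated with BsaI/T4 ligase for 1 h at 37 °C, PCR-amplified and sequenced on an Illumina NextSeq500.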
# [2] = target: T2, ELK1 (Homo sapiens, UniProt P19419 1-428); conditions: protein: recombinant; tags: N-terminal GST; dsDNA, one strand shown
# T2 sequence: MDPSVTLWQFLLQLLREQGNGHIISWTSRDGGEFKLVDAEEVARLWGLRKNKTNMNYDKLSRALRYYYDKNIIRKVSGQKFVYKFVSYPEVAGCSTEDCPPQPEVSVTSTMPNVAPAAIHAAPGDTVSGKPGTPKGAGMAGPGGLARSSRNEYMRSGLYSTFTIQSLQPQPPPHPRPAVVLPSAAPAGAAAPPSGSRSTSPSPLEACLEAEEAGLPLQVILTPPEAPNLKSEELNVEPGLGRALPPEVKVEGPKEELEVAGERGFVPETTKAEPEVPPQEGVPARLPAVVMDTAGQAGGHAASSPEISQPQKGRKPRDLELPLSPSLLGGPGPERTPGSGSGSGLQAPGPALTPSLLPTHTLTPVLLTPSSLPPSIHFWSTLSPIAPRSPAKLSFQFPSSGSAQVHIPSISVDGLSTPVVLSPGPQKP
# How it was run: as §1
# [3] = target: T3, GABPA (Homo sapiens, UniProt Q06546 1-454); conditions: protein: recombinant; tags: N-terminal GST; dsDNA, one strand shown
# T3 sequence: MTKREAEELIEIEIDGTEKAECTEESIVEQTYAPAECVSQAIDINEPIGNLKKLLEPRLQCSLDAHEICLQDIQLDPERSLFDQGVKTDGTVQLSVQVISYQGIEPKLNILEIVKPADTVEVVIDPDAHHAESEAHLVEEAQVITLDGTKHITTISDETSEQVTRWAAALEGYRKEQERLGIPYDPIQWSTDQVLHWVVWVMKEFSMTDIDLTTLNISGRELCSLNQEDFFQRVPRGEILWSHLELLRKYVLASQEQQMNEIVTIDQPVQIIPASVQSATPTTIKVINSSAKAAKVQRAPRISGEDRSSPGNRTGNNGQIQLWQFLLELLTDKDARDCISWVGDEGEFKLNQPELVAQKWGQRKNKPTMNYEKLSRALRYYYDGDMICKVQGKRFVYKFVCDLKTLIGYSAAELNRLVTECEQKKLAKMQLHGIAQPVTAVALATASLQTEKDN
# How it was run: as §1
# [4] = target: T4, ERG (Homo sapiens, UniProt P11308 1-479); conditions: protein: recombinant; tags: N-terminal GST; dsDNA, one strand shown
# T4 sequence: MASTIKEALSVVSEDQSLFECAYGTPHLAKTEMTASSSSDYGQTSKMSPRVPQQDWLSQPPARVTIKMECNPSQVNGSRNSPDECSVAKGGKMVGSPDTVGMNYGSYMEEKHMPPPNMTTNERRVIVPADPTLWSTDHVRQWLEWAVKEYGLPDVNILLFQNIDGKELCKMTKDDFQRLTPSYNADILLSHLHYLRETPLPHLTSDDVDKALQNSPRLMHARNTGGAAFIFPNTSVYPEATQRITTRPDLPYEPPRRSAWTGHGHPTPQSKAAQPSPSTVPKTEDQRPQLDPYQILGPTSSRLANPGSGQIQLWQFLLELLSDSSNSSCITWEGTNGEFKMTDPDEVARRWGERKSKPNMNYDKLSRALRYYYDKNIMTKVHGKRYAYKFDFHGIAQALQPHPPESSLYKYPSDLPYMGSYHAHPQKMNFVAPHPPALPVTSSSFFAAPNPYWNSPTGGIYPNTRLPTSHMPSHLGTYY
# How it was run: as §1
# [5] = target: ELF1 (Homo sapiens, UniProt P32519 1-619); conditions: protein: recombinant; tags: N-terminal GST; dsDNA, one strand shown
# How it was run: as §1
# [6] = target: T5, EHF (Homo sapiens, UniProt Q9NZC4 1-300); conditions: protein: recombinant; tags: N-terminal GST; dsDNA, one strand shown
# T5 sequence: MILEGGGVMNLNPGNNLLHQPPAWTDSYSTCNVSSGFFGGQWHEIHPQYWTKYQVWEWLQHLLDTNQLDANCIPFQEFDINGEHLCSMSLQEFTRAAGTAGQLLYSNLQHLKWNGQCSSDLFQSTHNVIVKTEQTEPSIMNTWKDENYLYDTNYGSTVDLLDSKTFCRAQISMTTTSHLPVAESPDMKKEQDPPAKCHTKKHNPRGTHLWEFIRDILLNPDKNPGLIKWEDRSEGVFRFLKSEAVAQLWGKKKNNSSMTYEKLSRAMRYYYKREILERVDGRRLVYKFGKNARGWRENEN
# How it was run: as §1
# [7] = target: SPI1 (Homo sapiens, UniProt P17947 1-270); conditions: protein: recombinant; tags: N-terminal GST; dsDNA, one strand shown
# How it was run: as §1
# [8] = target: SPIB (Homo sapiens, UniProt Q01892 1-262); conditions: protein: recombinant; tags: N-terminal GST; dsDNA, one strand shown
# How it was run: as §1
# [9] = target: T6, ELK3 (Homo sapiens, UniProt P41970 1-407); conditions: protein: recombinant; tags: N-terminal GST; dsDNA, one strand shown
# T6 sequence: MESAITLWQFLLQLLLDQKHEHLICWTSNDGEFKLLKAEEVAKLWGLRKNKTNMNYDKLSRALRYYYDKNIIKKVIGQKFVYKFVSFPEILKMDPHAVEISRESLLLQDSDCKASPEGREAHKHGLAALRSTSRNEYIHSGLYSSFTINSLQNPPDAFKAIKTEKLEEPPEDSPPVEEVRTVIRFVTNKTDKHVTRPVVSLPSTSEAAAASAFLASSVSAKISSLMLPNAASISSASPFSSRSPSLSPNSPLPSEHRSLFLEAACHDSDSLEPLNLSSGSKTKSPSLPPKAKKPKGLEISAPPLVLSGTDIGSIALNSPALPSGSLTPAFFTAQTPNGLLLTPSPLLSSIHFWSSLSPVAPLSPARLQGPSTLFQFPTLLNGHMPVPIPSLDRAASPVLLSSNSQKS
# How it was run: as §1
# [10] = target: T7, FEV (Homo sapiens, UniProt Q99581 1-238); conditions: protein: recombinant; tags: N-terminal GST; dsDNA, one strand shown
# T7 sequence: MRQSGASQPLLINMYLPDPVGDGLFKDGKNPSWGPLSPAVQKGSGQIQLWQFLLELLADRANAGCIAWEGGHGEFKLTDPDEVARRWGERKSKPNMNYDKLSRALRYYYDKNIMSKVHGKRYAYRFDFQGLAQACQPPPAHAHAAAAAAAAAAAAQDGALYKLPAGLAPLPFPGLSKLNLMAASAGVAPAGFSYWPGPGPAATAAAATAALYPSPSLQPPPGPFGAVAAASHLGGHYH
# How it was run: as §1
# [11] = target: ETV5 (Homo sapiens, UniProt P41161 1-510); conditions: protein: recombinant; tags: N-terminal GST; dsDNA, one strand shown
# How it was run: as §1
# [12] = target: HSF1 (Homo sapiens, UniProt Q00613 1-529); conditions: protein: recombinant; tags: N-terminal GST; chain copies: 3; dsDNA, one strand shown
# How it was run: as §1
# [13] = target: T8, SPIC (Homo sapiens, UniProt Q8N5J4 1-248); conditions: protein: recombinant; tags: N-terminal GST; dsDNA, one strand shown
# T8 sequence: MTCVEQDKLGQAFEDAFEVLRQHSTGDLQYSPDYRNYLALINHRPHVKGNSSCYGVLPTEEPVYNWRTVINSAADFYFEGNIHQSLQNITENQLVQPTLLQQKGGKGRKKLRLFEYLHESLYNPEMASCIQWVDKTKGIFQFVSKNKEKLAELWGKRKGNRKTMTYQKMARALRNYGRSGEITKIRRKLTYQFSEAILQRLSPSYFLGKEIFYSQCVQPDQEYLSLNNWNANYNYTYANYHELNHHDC
# How it was run: as §1
# [14] = target: ELF4 (Homo sapiens, UniProt Q99607 1-663); conditions: protein: recombinant; tags: N-terminal GST; dsDNA, one strand shown
# How it was run: as §1
# [15] = target: T9, ELK4 (Homo sapiens, UniProt P28324-2 1-405); conditions: protein: recombinant; tags: N-terminal GST; dsDNA, one strand shown
# T9 sequence: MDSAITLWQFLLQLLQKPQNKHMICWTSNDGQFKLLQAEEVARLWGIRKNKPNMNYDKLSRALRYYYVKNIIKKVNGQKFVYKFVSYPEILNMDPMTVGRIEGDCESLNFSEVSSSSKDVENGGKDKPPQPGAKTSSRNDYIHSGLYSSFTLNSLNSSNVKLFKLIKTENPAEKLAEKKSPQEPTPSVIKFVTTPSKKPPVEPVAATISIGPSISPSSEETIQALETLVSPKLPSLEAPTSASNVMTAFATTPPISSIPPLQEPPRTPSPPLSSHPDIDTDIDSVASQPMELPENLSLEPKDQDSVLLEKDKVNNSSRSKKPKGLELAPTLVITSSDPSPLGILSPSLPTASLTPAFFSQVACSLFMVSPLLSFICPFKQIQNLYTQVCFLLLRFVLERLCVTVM
# How it was run: as §1
# [16] = target: T10, ELF3 (Homo sapiens, UniProt P78545 1-371); conditions: protein: recombinant; tags: N-terminal GST; dsDNA, one strand shown
# T10 sequence: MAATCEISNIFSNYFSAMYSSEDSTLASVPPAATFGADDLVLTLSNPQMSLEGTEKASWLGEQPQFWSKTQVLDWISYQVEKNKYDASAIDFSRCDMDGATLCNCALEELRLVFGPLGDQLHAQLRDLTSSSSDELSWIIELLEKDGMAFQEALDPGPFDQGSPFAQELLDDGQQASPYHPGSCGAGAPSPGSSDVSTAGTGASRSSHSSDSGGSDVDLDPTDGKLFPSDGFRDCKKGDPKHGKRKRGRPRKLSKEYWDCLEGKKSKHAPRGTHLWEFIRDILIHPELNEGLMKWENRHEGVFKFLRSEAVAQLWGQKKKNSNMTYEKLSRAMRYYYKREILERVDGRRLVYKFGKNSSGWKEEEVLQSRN
# How it was run: as §1
# [17] = target: CRX (Homo sapiens, UniProt O43186 1-299); conditions: protein: recombinant; tags: N-terminal GST; dsDNA, one strand shown
# How it was run: as §1
# [18] = target: ETV1 (Homo sapiens, UniProt P50549 1-477); conditions: protein: recombinant; tags: N-terminal GST; dsDNA, one strand shown
# How it was run: as §1
# Chain of ELF1 (P32519 whole entry): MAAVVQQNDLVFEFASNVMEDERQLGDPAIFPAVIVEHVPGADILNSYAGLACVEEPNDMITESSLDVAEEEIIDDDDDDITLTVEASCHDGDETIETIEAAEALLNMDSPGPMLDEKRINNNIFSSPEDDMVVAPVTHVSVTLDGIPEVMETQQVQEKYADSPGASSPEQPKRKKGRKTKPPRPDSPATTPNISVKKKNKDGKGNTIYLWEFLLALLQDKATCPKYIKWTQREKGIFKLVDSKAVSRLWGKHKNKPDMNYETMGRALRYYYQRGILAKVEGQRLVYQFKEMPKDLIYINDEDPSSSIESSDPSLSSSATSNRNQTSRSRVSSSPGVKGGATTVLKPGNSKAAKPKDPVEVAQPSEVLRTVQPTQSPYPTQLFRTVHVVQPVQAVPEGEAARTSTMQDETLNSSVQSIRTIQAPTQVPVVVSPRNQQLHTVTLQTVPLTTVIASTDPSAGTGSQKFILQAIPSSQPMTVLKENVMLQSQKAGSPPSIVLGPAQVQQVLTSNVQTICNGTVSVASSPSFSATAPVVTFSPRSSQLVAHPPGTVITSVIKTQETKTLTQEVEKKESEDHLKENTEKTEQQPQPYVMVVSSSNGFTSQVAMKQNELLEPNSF
# Chain of ETV1 (P50549 whole entry): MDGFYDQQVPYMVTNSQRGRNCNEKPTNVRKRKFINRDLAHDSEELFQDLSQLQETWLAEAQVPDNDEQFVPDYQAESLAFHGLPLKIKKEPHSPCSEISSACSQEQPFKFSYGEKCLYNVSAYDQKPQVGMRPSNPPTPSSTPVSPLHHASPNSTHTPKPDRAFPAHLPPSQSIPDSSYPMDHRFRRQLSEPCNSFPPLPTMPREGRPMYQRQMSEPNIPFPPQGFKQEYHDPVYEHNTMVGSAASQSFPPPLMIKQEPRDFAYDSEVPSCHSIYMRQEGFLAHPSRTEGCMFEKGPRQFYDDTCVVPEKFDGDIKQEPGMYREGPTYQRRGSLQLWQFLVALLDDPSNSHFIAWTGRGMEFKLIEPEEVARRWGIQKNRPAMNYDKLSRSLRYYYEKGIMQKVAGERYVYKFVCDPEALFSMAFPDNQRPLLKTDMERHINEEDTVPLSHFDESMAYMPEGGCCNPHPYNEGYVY
# Chain of SPIB (Q01892 whole entry): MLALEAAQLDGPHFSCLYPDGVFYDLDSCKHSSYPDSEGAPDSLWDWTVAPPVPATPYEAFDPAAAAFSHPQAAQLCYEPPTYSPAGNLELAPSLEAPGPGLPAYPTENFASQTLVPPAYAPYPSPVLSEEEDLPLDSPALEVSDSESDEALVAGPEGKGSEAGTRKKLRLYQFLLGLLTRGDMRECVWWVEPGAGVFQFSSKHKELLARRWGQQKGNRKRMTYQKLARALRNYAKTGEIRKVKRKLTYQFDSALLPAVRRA
# Chain of CRX (O43186 whole entry): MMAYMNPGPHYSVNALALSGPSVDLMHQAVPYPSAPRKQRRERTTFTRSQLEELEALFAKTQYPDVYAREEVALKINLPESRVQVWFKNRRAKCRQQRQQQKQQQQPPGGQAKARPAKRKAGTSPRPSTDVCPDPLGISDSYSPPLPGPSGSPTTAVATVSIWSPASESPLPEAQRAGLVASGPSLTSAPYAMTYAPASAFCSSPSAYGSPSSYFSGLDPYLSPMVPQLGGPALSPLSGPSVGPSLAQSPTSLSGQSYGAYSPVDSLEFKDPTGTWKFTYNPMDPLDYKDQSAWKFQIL
# Chain of ELF4 (Q99607 whole entry): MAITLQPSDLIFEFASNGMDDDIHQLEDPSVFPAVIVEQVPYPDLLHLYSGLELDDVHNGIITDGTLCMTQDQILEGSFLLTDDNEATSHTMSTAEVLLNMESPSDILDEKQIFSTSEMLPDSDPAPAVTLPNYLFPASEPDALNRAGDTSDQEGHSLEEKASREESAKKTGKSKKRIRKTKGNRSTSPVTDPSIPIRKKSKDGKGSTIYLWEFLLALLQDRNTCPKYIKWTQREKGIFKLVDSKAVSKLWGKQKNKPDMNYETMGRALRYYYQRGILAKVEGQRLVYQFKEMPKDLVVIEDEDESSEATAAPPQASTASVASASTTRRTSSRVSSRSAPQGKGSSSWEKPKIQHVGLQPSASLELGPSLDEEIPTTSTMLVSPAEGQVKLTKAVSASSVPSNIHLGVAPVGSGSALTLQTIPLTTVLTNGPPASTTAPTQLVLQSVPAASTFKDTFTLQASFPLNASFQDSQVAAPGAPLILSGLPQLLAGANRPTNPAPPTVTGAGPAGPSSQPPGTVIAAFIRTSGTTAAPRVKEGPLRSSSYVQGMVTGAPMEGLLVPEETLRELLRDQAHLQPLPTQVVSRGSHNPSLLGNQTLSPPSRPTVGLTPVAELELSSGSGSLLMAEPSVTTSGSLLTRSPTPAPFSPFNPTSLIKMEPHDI
# Chain of HSF1 (Q00613 whole entry): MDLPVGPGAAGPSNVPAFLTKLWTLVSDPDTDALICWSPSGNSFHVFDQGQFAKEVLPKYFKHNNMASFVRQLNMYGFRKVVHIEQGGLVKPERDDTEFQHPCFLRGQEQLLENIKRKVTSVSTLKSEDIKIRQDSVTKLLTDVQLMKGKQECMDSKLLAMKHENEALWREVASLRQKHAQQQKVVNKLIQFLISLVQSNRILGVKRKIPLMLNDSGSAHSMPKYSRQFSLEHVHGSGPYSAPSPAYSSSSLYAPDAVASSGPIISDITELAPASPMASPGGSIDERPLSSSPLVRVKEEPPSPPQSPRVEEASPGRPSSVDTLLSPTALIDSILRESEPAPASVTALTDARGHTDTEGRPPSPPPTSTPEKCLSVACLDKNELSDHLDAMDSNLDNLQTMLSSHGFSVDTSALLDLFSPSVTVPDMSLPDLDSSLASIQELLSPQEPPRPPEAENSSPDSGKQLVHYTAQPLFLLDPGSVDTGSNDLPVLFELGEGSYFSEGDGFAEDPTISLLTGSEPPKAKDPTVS
# Chain of ETV5 (P41161 whole entry): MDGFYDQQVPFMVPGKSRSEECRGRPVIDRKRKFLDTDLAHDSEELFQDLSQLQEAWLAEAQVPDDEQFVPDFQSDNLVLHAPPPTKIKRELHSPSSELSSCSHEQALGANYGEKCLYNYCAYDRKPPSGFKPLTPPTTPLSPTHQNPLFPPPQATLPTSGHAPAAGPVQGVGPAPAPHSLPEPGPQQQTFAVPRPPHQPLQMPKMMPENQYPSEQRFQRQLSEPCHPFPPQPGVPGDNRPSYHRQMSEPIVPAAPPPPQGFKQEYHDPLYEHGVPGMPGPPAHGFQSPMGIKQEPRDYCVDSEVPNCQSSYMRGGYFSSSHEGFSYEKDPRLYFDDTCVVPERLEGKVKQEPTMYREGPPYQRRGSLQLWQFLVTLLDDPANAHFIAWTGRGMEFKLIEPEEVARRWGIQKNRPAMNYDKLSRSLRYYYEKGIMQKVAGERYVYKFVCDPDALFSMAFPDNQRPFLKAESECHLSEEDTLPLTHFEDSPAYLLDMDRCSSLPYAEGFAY
sequence,measurement,setting,value
GGGCTT,binding signal,[1],"1.31 fold enrichment (6-mer frequency, TF over GST control)"
same,binding signal,[2],"1.18 fold enrichment (6-mer frequency, TF over GST control)"
same,binding signal,[3],"1.15 fold enrichment (6-mer frequency, TF over GST control)"
same,binding signal,[4],"1.21 fold enrichment (6-mer frequency, TF over GST control)"
same,binding signal,[5],"1.19 fold enrichment (6-mer frequency, TF over GST control)"
same,binding signal,[6],"1.24 fold enrichment (6-mer frequency, TF over GST control)"
same,binding signal,[7],"1.1 fold enrichment (6-mer frequency, TF over GST control)"
same,binding signal,[8],"1.2 fold enrichment (6-mer frequency, TF over GST control)"
same,binding signal,[9],"1.41 fold enrichment (6-mer frequency, TF over GST control)"
same,binding signal,[10],"1.24 fold enrichment (6-mer frequency, TF over GST control)"
same,binding signal,[11],"1.18 fold enrichment (6-mer frequency, TF over GST control)"
same,binding signal,[12],"1.46 fold enrichment (6-mer frequency, TF over GST control)"
same,binding signal,[13],"1.11 fold enrichment (6-mer frequency, TF over GST control)"
same,binding signal,[14],"1.08 fold enrichment (6-mer frequency, TF over GST control)"
same,binding signal,[15],"1.22 fold enrichment (6-mer frequency, TF over GST control)"
same,binding signal,[16],"1.17 fold enrichment (6-mer frequency, TF over GST control)"
same,binding signal,[17],"1.77 fold enrichment (6-mer frequency, TF over GST control)"
same,binding signal,[18],"1.29 fold enrichment (6-mer frequency, TF over GST control)"
